Reference: PubChem BioAssay (NCATS)
Where “and” joins values, the source holds several entries; their conditions need not be identical. Equal entries are not always repeated. Results filed as inconclusive are left out. Calls of active or inactive are those of the source. Unless noted, the call rests on the fitted dose curve; in most records, active means well fitted curve in the direction sought with a large enough effect; inconclusive means small, poorly fitted or top-dose-only effect, or another doubt; inactive means no such curve, though single readings can be large or run the other way.

Assay: qHTS Assay for Identifying Gametocytocidal Compounds (AID 743244);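 further: on the % scale 0 is the no-effect control and ±100 the full control effect; actives lower the fluorescent signal which means gametocytes are killed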
Details: P. falciparum 3D7 stage III-V gametocytes, alamarBlue, 72 h; max response: stronger effect = lower value
Method in brief: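 Viability read-out was resazurin reduction (alamarBlue, 24 h) measured at Ex 525/Em 598 nm. Beforehand, late-stage (III-V) 3D7 P. falciparum gametocytes at 20,000 cells/well were incubated with compound 72 h at 37C under 5% CO2.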

Row | SMILES | max response
1 | c1cnc2cc3c(cc2n1)C1CNCC3C1 | -11.9% (inactive)
2 | CC(C)(S)[C@@H](N)C(=O)O | 21.3% (inactive)
3 | CC(C)[N+]1(C)[C@@H]2CC[C@H]1CC(OC(=O)C(CO)c1ccccc1)C2 (some centres not stated) | 6.21% (inactive) and -2.53% (inactive)
4 | CCCCCCCCCCCCCCCCCCCCCCO | 23% (inactive)
5 | CC(C)c1ccc2oc3nc(N)c(C(=O)O)cc3c(=O)c2c1 | 20.5% (inactive)
6 | N=C(N)c1ccc2cc(OC(=O)c3ccc(N=C(N)N)cc3)ccc2c1 | 6.62% (inactive)
7 | Cc1c(C(=O)NN2CCCCC2)nn(-c2ccc(Cl)cc2Cl)c1-c1ccc(Cl)cc1 | 2.34% (inactive)
8 | Cc1cc2cc3c(C)cc(=O)oc3c(C)c2o1 | 13.8% (inactive)
9 | O=C(O)CCNC(=O)c1ccc(N=Nc2ccc(O)c(C(=O)O)c2)cc1 | 7.5% (inactive)
10 | N=C(N=C(N)N)N1CCOCC1 | 0.738% (inactive)
11 | NC(=O)Cc1cccc(C(=O)c2ccccc2)c1N | 5.12% (inactive)
12 | CCCOc1ccc2nc(NC(=O)OC)[nH]c2c1 | -3.98% (inactive)
13 | Nc1ncn([C@H]2C[C@H](O)[C@@H](CO)O2)c(=O)n1 | -3.47% (inactive)
14 | Cc1cccc(CN2CCN(C(c3ccccc3)c3ccc(Cl)cc3)CC2)c1 (configuration not stated) | 0.914% (inactive)
15 | CC(C)Oc1ccc2c(=O)c(-c3ccccc3)coc2c1 | -8.04% (inactive) and -1.57% (inactive)
16 | COc1cc(C(C)=O)ccc1OCCCN1CCC(c2noc3cc(F)ccc23)CC1 | 6.32% (inactive)
17 | CC1=C(C(=O)O)N2C(=O)[C@@H](NC(=O)[C@H](N)C3=CCC=CC3)[C@H]2SC1 | -5.14% (inactive)

Assay: qHTS profiling for inhibitors of Plasmodium falciparum (3D7) proliferation (AID 743322; call rule not given here;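 further: infected erythrocytes exposed to compound for 72 h before lysis; 100% = DMSO vehicle wells and 0% = 0.29 µM artemisinin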)
Details: P. falciparum 3D7 proliferation; at 28.7 µM (top of the series) unless noted
Method in brief: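 Erythrocytes infected with P. falciparum (0.3% parasitemia, 2.5% hematocrit) incubated with compounds 72 h at 37 C, 5% CO2. Lysis with saponin/Triton buffer containing SYBR Green I, overnight at room temperature in the dark; DNA fluorescence (485/535 nm) normalised to 0.29 uM artemisinin and DMSO.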

Row | SMILES | remaining parasite growth % (stronger effect = lower value)
18 | CCN(CC)CCOc1ccc(Nc2ncc3cc(-c4c(Cl)cccc4Cl)c(=O)n(C)c3n2)cc1 | 0.673%
19 | Cc1cc(C2CCCCC2)n(O)c(=O)c1 | -0.4%
20 | Cc1nc(Nc2ncc(C(=O)Nc3c(C)cccc3Cl)s2)cc(N2CCN(CCO)CC2)n1 | 71.9%
21 | COc1cc2c(N3CCN(C(=O)Nc4ccc(OC(C)C)cc4)CC3)ncnc2cc1OCCCN1CCCCC1 | -0.248%
22 | CCCCN(CCCC)CCC(O)c1cc2c(Cl)cc(Cl)cc2c2cc(C(F)(F)F)ccc12 (configuration not stated) | -0.286% [at 9.63 µM]
